Rab9 promoter act = qHTS Assay for Rab9 Promoter Activators. AID 485297, 2010. 2.8% of 320,000 active. Huh7 Rab9 promoter-luciferase reporter, luminescence, 24 h. Potency, µM (highest dose often 9.22 µM), for the others: top-dose activation, negative = inhibition, most hits filed as activators; also: % of control where 0% means no effect; nearly all actives have a fitted effect of over 60% in size
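Promoter activation is measured as luciferase luminescence in Huh7 cells stably transfected with a Rab9 promoter–luciferase construct, following 24 h compound exposure at 37 °C and 10 min reagent incubation at ambient temperature.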
NPC1 prom act = qHTS Assay for NPC1 Promoter Activators; Huh7 NPC1 promoter luciferase reporter, 24 h; Potency, µM (doses to about 9.22 µM), for inactives: at the highest dose activation, hits mostly activators; 2.4% of 320,000 active; also: % of control where 0% means no effect; nearly all actives have a fitted effect of over 60% in size
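Stable NPC1-promoter luciferase Huh7 line; cpd (DMSO) 24 h, 37 °C, 5% CO2; Amplite luciferase reagent 10 min RT; luminescence readout. qHTS format.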
SMN2 splice enh = qHTS Assay for Enhancers of SMN2 Splice Variant Expression; HEK293 SMN2-luciferase splicing reporter, luminescence, 30-36 h; Potency, µM (top dose mostly 46.1 µM), inactives show at the highest dose activity change, positive = activation, hits mostly activators; 2.8% of 210,000 active; AID 1458, 2008; also: % of control where 0% means no effect; nearly all actives have a fitted effect of over 55% in size
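qHTS luciferase splicing reporter: luminescence rises when SMN2 exon 7 is included in transfected HEK293 cells. Compound exposure lasted 30-36 h at 37C, with 4.5 mM final sodium butyrate as control, followed by a ONE-Glo read.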
FLuc counter = qHTS profiling assay for firefly luciferase inhibitor/activator using purifed enzyme and Km concentrations of substrates (counterscreen for miR-21 project); Luciferin 4-monooxygenase (Photinus pyralis), P08659; purified FLuc, Km substrates, luminescence inhibition; Potency, µM (top dose mostly 57.5 µM), for the others: at the top dose activity change, negative = inhibition, actives largely listed as inhibitors; 6.9% of 360,000 active; AID 588342, 2011;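 also: plate controls were vehicle for no effect and reference inhibitor for full effect; nearly all actives have a fitted effect of over 55% in size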
Target sequence (P08659 whole entry, looked up): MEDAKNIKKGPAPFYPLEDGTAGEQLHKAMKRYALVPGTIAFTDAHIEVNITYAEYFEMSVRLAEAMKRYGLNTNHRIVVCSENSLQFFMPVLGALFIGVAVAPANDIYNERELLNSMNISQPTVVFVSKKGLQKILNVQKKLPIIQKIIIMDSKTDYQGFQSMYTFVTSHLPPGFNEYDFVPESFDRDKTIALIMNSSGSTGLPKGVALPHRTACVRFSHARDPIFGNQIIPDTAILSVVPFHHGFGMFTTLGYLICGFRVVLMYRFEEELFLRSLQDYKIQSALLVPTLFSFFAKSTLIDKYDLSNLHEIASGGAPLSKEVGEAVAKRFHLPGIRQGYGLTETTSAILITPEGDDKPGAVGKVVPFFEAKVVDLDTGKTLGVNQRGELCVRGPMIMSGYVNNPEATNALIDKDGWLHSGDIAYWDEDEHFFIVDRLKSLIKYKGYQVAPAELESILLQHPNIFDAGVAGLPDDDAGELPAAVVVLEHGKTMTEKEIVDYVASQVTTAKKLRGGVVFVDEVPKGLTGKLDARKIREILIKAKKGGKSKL
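Purified P. pyralis luciferase (10nM final) with 10uM D-luciferin and 10uM ATP (Km levels) in 50mM Tris acetate pH 7.5, 10mM Mg acetate, 0.01% Tween-20, 0.05% BSA; qHTS 6-point titration, ~60 µM downward; luminescence read.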
ELG1 genotox = qHTS screen for small molecules that induce genotoxicity in human embryonic kidney (HEK293T) cells expressing luciferase-tagged ELG1 | HEK293T ELG1-luciferase reporter, luminescence, 16 h | Potency, µM (doses to about 46 µM), inactives show at the highest dose activity change, positive = activation, hits mostly activators | 1.3% of 330,000 active; also: % of control where 0% means no effect; nearly all actives have a fitted effect of over 60% in size
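ELG1-luciferase HEK293T cells, 2,000/well; compound pinned in; 16 hr, 37 °C, 5% CO2; ONE-Glo, 30 min RT; luminescence on CCD imager.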
KinaseGlo FLuc = Counterscreen for Luciferase (Kinase-Glo TM) Inhibition. Kinase-Glo luciferase, ATP luminescence, 8 min. Potency, µM (top dose mostly 38.3 µM), for the others: at the top dose activity change, negative = inhibition, hits mostly inhibitors. 0.28% of 200,000 active. AID 1379, 2008; also: % is scaled to controls: 0 for no effect and ±100 for the full control effect; nearly all actives have a fitted effect of over 60% in size
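Compounds were added to a substrate mix at pH 7.2 (50 mM imidazole, 10 uM ATP, within the enzyme's linear range), followed by Kinase-Glo detection reagent; luminescence was measured after 8 minutes at ambient temperature.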
Starred values were filed as active, the others as inactive; [ ] = remark or other dose. Shown are actives, neighbours in structure and some others; about 7.5% of the full set was active somewhere. Calls follow the shape of the dose curve; as a rule, active = well fitted curve in the direction sought with a large enough effect; inconclusive = small, poorly fitted or top-dose-only effect, or another doubt; inactive = no such curve, though single readings can be large; an effect the other way counts as inactive or inconclusive. Potency is read from the fitted curve at half-maximal effect.

What do the screens show for `COc1cccc(NC(=O)c2cnn(-c3ccccc3)c2-n2cccc2)c1`?
FLuc counter: -17%

How did Cc1ccc2oc(-c3ccc(C)c(NC(=O)c4ccc5c(c4)OCCO5)c3)nc2c1 do in these assays?
SMN2 splice enh: 2%; FLuc counter: -16%

What do the screens show for `CC1(C)Oc2ccc(C#N)cc2[C@@H](OC2=CC(=O)CC2)[C@@H]1O`?
SMN2 splice enh: 2%

Results for C/C(=N\NC(=O)c1ccccc1Cl)c1ccccn1 ?
Rab9 promoter act: -21%; NPC1 prom act: 23%; FLuc counter: 24µM*; ELG1 genotox: 15µM*

Results for Cc1nnc(N2CCCC(C(=O)NCc3ccccc3F)C2)c2nn(-c3ccc(Cl)cc3)c(C)c12 (stereo unspecified) ?
FLuc counter: -2%

What do the screens show for `Cc1ccc2c(c1)C(=O)C(=O)N2CCCOc1ccccc1C`?
Rab9 promoter act: -2%; NPC1 prom act: -4%; FLuc counter: -2%; ELG1 genotox: -1%; KinaseGlo FLuc: -2%

What do the screens show for `Cc1cc(N2CCOCC2)nc2ccc(NC(=O)CCC(=O)N3CCN(c4cccc(C(F)(F)F)c4)CC3)cc12`?
Rab9 promoter act: inconclusive; NPC1 prom act: 22%; FLuc counter: inconclusive; ELG1 genotox: -6%

Results for O=C(/C=C/Nc1ccccc1C(F)(F)F)c1ccco1 ?
Rab9 promoter act: 0.71µM*; NPC1 prom act: 2µM*; SMN2 splice enh: 10µM*; FLuc counter: 1.2µM*; ELG1 genotox: 2.9µM*; KinaseGlo FLuc: -21%

What do the screens show for `CCc1ccc2[nH]c(=O)c(-c3ccccc3)c(O)c2c1`?
Rab9 promoter act: 6%; NPC1 prom act: -3%; FLuc counter: 21µM*; ELG1 genotox: 3%

Results for Cc1c(C(=O)N2c3ccccc3CC2C)oc2ccccc12 (stereo unspecified) ?
Rab9 promoter act: 2.8µM*; NPC1 prom act: 24%; FLuc counter: 4.8µM*; ELG1 genotox: inconclusive

How did Cc1cccc(Nc2ncc3c(n2)CC(C)CC3=O)c1 (stereo unspecified) do in these assays?
Rab9 promoter act: 3.5µM*; NPC1 prom act: 3.5µM*; SMN2 splice enh: 11µM*; FLuc counter: 9.5µM*; ELG1 genotox: 4.6µM*; KinaseGlo FLuc: -7%

Results for CC1=NN(c2ccccc2)C(=O)/C1=C/c1ccc(Cl)cc1 ?
Rab9 promoter act: 0%; NPC1 prom act: 0%; FLuc counter: inconclusive; ELG1 genotox: -6%

Results for Cc1sc2ncn(CC(=O)N3CCN(c4ccccc4F)CC3)c(=O)c2c1S(=O)(=O)N1CCC(C)CC1 ?
SMN2 splice enh: -3%; FLuc counter: 3%

How did CCOCCOC(=O)COc1ccc(N2C(=O)c3ccccc3C2=O)cc1 do in these assays?
Rab9 promoter act: -6%; NPC1 prom act: -7%; SMN2 splice enh: 2%; FLuc counter: 19µM*; ELG1 genotox: -7%; KinaseGlo FLuc: -5%

What do the screens show for `Cc1ccc(-n2c(C)cc(C(=O)CSc3nnnn3C)c2C)cc1`?
Rab9 promoter act: 0.71µM*; NPC1 prom act: 0.71µM*; SMN2 splice enh: inconclusive; FLuc counter: 2.7µM*; ELG1 genotox: 13%; KinaseGlo FLuc: -14%

What do the screens show for `CS(=O)(=O)c1ccc2sc(NC(=O)c3cc4ccccc4o3)nc2c1`?
Rab9 promoter act: inconclusive; NPC1 prom act: inconclusive; FLuc counter: 2.7µM*; ELG1 genotox: 2%

Results for COc1ccc2oc(=O)c(C(=O)NC3CCCCCC3)cc2c1 ?
Rab9 promoter act: -6%; NPC1 prom act: 25%; FLuc counter: 15µM*; ELG1 genotox: inconclusive

Results for O=C(N/N=C/c1ccsc1)c1c[nH]c2ccccc12 ?
Rab9 promoter act: 2.8µM*; NPC1 prom act: 3.5µM*; FLuc counter: 11µM*; ELG1 genotox: 16µM*

What do the screens show for `CS(=O)(=O)c1ccc2nc(NC(=O)c3ccc(Cl)cc3)sc2c1`?
Rab9 promoter act: 24%; NPC1 prom act: 3%; FLuc counter: inconclusive; ELG1 genotox: 0%

Results for O=C(NCc1ccccc1)Nc1cccn(Cc2ccccc2F)c1=O ?
Rab9 promoter act: 4%; NPC1 prom act: 0%; SMN2 splice enh: -26%; FLuc counter: 12µM*; ELG1 genotox: 4%; KinaseGlo FLuc: -4%

How did Cc1ccc(C(=O)Nc2ccc(F)cc2)o1 do in these assays?
Rab9 promoter act: 26%; NPC1 prom act: 23%; SMN2 splice enh: 9%; FLuc counter: inconclusive; ELG1 genotox: 13%; KinaseGlo FLuc: -7%

How did CCN(CC)C(=O)Cn1cc(SCC(=O)Nc2cccc(C)c2)c2ccccc21 do in these assays?
FLuc counter: -4%

How did O=C(Nc1nccs1)c1ccccc1Br do in these assays?
Rab9 promoter act: 27%; NPC1 prom act: 6%; FLuc counter: inconclusive; ELG1 genotox: 7%

What do the screens show for `COc1ccc(Nc2nc3ccc(Cl)cc3n3nnnc23)cc1OC`?
SMN2 splice enh: 9%; FLuc counter: inconclusive

Results for COC(=O)c1cc(C)ccc1OCc1ccc([N+](=O)[O-])cc1 ?
Rab9 promoter act: 21%; NPC1 prom act: 10%; FLuc counter: -2%; ELG1 genotox: 10%

What do the screens show for `c1cnc(SCCCOc2ccc3ccccc3c2)nc1`?
Rab9 promoter act: inconclusive; NPC1 prom act: inconclusive; SMN2 splice enh: 16%; FLuc counter: 17µM*; ELG1 genotox: 21µM*; KinaseGlo FLuc: -3%

What do the screens show for `O=C(NCCc1cccs1)c1ccc(CS(=O)Cc2ccc(Cl)cc2)o1` (stereo unspecified)?
Rab9 promoter act: 1%; NPC1 prom act: -1%; FLuc counter: -1%; ELG1 genotox: 2%

How did CCc1nnc(NC(=O)CSc2nc(-c3ccc(OC)cc3)ns2)s1 do in these assays?
Rab9 promoter act: inconclusive; NPC1 prom act: 19%; SMN2 splice enh: inconclusive; FLuc counter: 1.7µM*; ELG1 genotox: inconclusive; KinaseGlo FLuc: 1%

What do the screens show for `Cc1nc(NC(=O)c2ccc(Cl)cc2)sc1-c1csc(Nc2cccc(F)c2)n1`?
Rab9 promoter act: 0%; NPC1 prom act: 14%; SMN2 splice enh: -9%; FLuc counter: 11µM*; ELG1 genotox: -3%; KinaseGlo FLuc: 2%

How did Cc1nonc1C(=O)N/N=C/c1ccc(O)c(O)c1 do in these assays?
Rab9 promoter act: -14%; NPC1 prom act: -9%; SMN2 splice enh: -11%; FLuc counter: inconclusive; ELG1 genotox: 3%; KinaseGlo FLuc: 6.3µM*

What do the screens show for `COc1ccc(-c2cc(C(=O)Nc3cc(Cl)ccc3O)no2)cc1`?
Rab9 promoter act: inconclusive; NPC1 prom act: 3.5µM*; FLuc counter: inconclusive; ELG1 genotox: 16µM*
